Screening data from PubChem.
Sampled rows, rich in hits. Any-hit rate of the full collection: about 12%.
Insulin prom up – insulin promoter activators in MIN6 cells, imaging, high-content screening, mouse beta cells; MIN6 insulin promoter-GFP reporter; hits give high values; z-score at 5 µM; 0.3% of 190,000 active; AID 1625, 2009;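 active means z-score above 3 at 5 µM with at least 500 cells counted in the well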
WT yeast gro inh – growth inhibition of WT strain, primary screen, mitochondrial fusion inhibitor project, WT and mutant strains, chemical genetic; mitochondrial fusion phenotypic screen; inhibition, % at 10 µM; 2.1% of 190,000 active; in the data active means inhibition above about 58%; tested in S. cerevisiae
ROMK primary – ROMK potassium channel modulators, primary screen, cell-based, thallium flux, MLSMR library; Tet-inducible ROMK, thallium flux fluorescence; actives lie on both sides; 2% of 130,000 active; B-score at 10 µM; ATP-sensitive inward rectifier potassium channel 1 (Homo sapiens), P48048; AID 1918, 2009;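 active means signal ratio slope over the read window, or its plate-corrected B-score, at least 3 SD from the plate mean, either direction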;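 further: B-score of the F/F0 ratio slope over 7 to 12 s after thallium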
KCC2 mod – KCC2 cotransporter modulators, thallium flux, primary screen, cell-based, HEK293 KCC2, FluoZin-2 fluorescence, MLSMR. Solute carrier family 12 member 5 (Homo sapiens), Q9H2X9. KCC2 cells, thallium flux FluoZin-2 fluorescence. B-score of Tl+ flux slope (higher = more flux/activation; lower = inhibition) at 10 µM. 2.2% of 190,000 active. AID 1456, 2008;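 active means thallium flux slope and its plate-corrected score both differing from the plate sample mean at a set confidence after two filtering rounds, in either direction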;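 further: slope of fluorescence scaled to starting intensity during 10 to 20 s after thallium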
Target sequence (Q9H2X9 whole entry, looked up): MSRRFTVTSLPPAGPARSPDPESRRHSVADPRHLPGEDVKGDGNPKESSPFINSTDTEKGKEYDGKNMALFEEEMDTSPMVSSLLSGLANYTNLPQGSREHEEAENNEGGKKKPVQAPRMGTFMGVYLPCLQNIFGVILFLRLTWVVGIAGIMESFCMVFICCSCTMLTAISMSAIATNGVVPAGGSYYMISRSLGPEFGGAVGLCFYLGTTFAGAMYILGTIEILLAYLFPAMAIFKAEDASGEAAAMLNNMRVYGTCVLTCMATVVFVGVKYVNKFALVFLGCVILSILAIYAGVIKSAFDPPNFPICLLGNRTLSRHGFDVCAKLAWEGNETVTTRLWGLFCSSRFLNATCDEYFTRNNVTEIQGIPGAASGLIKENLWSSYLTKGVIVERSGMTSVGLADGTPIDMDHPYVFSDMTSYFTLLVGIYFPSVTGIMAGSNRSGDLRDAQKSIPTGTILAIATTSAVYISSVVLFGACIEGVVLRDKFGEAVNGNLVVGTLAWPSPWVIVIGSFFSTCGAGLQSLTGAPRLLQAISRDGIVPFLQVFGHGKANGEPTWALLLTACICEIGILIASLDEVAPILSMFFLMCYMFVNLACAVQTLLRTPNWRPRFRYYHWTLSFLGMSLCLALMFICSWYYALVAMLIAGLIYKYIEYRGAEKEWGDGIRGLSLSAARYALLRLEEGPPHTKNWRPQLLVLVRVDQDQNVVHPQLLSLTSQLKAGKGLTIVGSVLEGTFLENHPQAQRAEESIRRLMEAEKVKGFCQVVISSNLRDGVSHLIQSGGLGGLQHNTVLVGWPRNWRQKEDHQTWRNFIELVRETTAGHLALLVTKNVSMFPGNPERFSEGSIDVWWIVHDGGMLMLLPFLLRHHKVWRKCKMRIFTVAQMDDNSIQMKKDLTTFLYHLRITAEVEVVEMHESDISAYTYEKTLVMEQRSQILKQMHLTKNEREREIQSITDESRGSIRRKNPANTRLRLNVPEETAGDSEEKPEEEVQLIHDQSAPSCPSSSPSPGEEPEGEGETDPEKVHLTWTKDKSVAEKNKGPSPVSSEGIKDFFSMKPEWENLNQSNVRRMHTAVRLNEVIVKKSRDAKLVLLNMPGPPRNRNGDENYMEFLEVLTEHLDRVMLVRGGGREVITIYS
INS promoter inh – inhibitors of insulin promoter-driven GFP, primary screen, imaging, TRM-6 cells (human fetal islet line), eGFP reporter, cell count; inhibition, % at 2 µM; 0.9% of 130,000 active; reporter expression induced with tamoxifen;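 active means inhibition above the mean plus 3 SD, with well images judged a real hit on visual review, cut at about 60% in these data, passing the limit was not always enough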
Lmaj promast – Leishmania major promastigote growth inhibition, primary screen. Leishmania major promastigotes, resazurin fluorescence viability. inhibition, % at 10 µM. AID 1063, 2008. 9% of 200,000 active; in the data active means inhibition above about 50%;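 further: promastigotes grown with compound for 44 hours at 28 °C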
Active calls of the source: *; ? = inconclusive; · = no result given.

SMILES	Insulin prom up	WT yeast gro inh	ROMK primary	KCC2 mod	INS promoter inh	Lmaj promast
CCOC(=O)N1CCC(NC(=O)C(NS(=O)(=O)c2cccc3nsnc23)c2ccccc2)CC1 (stereo not given)	-0.55	1.4	0.677	-0.159	·	-7.7
Cc1ccc(OCc2nnc(SCc3cc(=O)[nH]c4ccccc34)n2-c2ccccc2)cc1	1.97	4.3	-1.34	-1.6	-66.7	72.6*
N#Cc1c(-c2cccs2)nc(SCc2ccc(Cl)cc2)[nH]c1=O	·	-7.9	3.55*	-3.47*	40.0	-9.8
CC(=O)Nc1cccc(NC(=O)C2CC(=O)N(c3ccc(C)cc3)C2)c1 (stereo not given)	0.88	-26.7	·	-0.675	2.8	-8.6
CC(=O)Nc1ccc(-c2cc(NC(C)=O)n(-c3ccccc3)n2)cc1	0.92	9.5	0.0169	0.276	·	-1.5
O=C(CC(O)(c1ccccc1)C(F)(F)C(F)F)c1cccs1 (stereo not given)	0.12	9.0	·	-0.946	24.3	9.1
CC1CCN(Cc2c(O)ccc3c(=O)c(-c4nc5ccccc5s4)c(N)oc23)CC1	-0.42	27.4	-0.132	0.0623	-12.5	60.3*
CCOc1ccc(NC(=O)c2ccc(NC(=S)NC3CCCCC3)cc2)cc1	·	2.0	0.0777	0.0387	15.0	9.9
Cc1ccc(S(=O)(=O)c2cn(Cc3ccc(F)cc3)c3cc4c(cc3c2=O)OCO4)cc1	-0.4	1.2	·	-0.312	-19.4	12.9
Cc1noc(C)c1C(=O)OCC(=O)Nc1cccc(S(=O)(=O)N(C)C)c1	1.12	-1.1	-0.806	-0.421	13.5	48.2
O=S(=O)(NC1CC1)c1ccc(S(=O)(=O)N2CCCc3ccccc32)cc1	-1.24	2.0	·	·	·	94.7*
CCOc1ccc(-c2nnn(CC(=O)NCCc3c[nH]c4ccccc34)n2)cc1	0.71	13.9	·	·	59.4	93.9*
Cc1ccc2c(Cl)cc(Cl)c(OCC(=O)Nc3cccc(S(N)(=O)=O)c3)c2n1	-0.47	9.6	·	2.41	-15.4	71.3*
CC(C)CC(C(=O)OCC(=O)c1c(N)n(C)c(=O)n(C)c1=O)N1C(=O)c2ccccc2C1=O (stereo not given)	0.48	4.0	0.329	1.05	13.5	57.2*
CN(C)c1ccc(/C=N/NC(=O)c2ccnn2C)cc1	-0.5	-5.8	0.701	0.684	·	-0.4
COc1ccc(C(=O)n2c(C)c(CCO)c(=O)n2C)cc1	-1.08	-12.1	0.401	-0.854	·	-10.7
COc1ccc(C2(C(=O)Nc3ccc(C)cc3)CCOCC2)cc1	-0.28	2.4	-0.986	-1.28	·	1.1
O=C(NCC1COc2ccccc2O1)C1CCCN(S(=O)(=O)c2cccc3nsnc23)C1 (stereo not given)	-0.15	-14.1	-2.46*	·	38.5	5.8
O=C(NC(=S)Nc1cccc(Cl)c1N1CCCCC1)c1cccs1	-0.84	44.2	0.605	1.91	25.0	25.7
COc1ccc(NCC(=O)n2c(C)c(C)c3ccccc32)cc1OC	0.22	·	·	0.98	·	·
CCOC(=O)Cc1csc(NC(NC(=O)CC)(C(F)(F)F)C(F)(F)F)n1	0.85	10.6	-0.0171	0.00512	·	-1.5
O=[N+]([O-])c1ccc(N=Nc2c(Cl)cc(O)cc2Cl)cc1	?	·	-8.77*	7.5*	·	·
CCS(=O)(=O)N1Cc2ccccc2CC1C(=O)OCC(=O)Nc1ccc(SC(F)F)cc1 (stereo not given)	0.06	19.5	-0.46	-0.226	-21.7	0.2
O=C(NCc1ccccc1)/C(=C/c1ccc(OC(F)F)cc1)c1ccccc1	-0.37	62.8*	·	-0.839	·	46.3
CCn1c(Cc2ccccc2)nnc1SCc1ccc([N+](=O)[O-])cc1	-0.69	4.5	-0.362	-0.789	-84.6	-3.4
SMILES	Insulin prom up	WT yeast gro inh	ROMK primary	KCC2 mod	INS promoter inh	Lmaj promast
CC(C)(c1ccccc1)c1ccc(OCCCNCCO)cc1	·	91.8*	1.42	0.516	6.5	100.4*
COC(=O)C1=C(C)N(C)C(C)=C(C(=O)OC)C1c1ccncc1	-1	27.6	0.869	0.643	42.9	1.7
O=C(N1CCN(c2ccccc2)CC1)C12CC3CC(CC(C3)C1)C2	0.47	11.6	·	0.548	23.1	95.2*
C/C(CC1(O)C(=O)N(C)c2ccccc21)=N\O (stereo not given)	-0.32	0.5	1.04	1.36	·	-8.2
COC(=O)c1nn(-c2nc(-c3cccc(OC)c3)cc(C(F)(F)F)n2)cc1[N+](=O)[O-]	-0.06	-5.9	-0.132	1.26	33.3	90.0*
CCOC(=O)c1c(C)[nH]c(C(=O)COC(=O)/C=C/c2ccc(O)c(OC)c2)c1C	-0.05	-6.3	-0.105	-0.283	23.1	99.0*
Cc1onc(-c2c(Cl)cccc2Cl)c1C(=O)N1CCc2ccccc2C1	-0.29	-9.9	·	-0.933	-69.4	95.4*
COc1ccc(OCC(=O)OCC(=O)NCc2ccc(F)cc2)cc1	-0.03	-4.0	·	-0.339	·	-7.8
COCC(=O)NNS(=O)(=O)c1ccccc1[N+](=O)[O-]	0.42	16.8	-0.86	-0.28	-10.3	54.2*
CC(C)n1c(O)c(N=Nc2ccc(Cl)nn2)c2ccccc21	0.59	-10.7	·	10.5*	-93.5	0.3
Cc1cccc(-n2ncc3c(N(C)Cc4ccccc4)ncnc32)c1	1.05	70.4*	·	0.00711	·	·
COc1cccc(NS(=O)(=O)c2ccc(Br)s2)c1	0.32	-5.0	·	0.178	-34.6	0.4
Cc1csc(NC(=O)CSc2nnc(NC(=O)COc3ccccc3)s2)n1	-0.15	0.1	-0.2	0.704	35.7	51.2*
CCCn1c(CN(Cc2ccccc2)Cc2ccccc2)nc2c1c(=O)n(C)c(=O)n2C	·	77.2*	·	-1.28	42.9	8.0
CC(=O)N1CCN(c2ccc(NC(=O)C(C)Oc3ccc(Cl)cc3Cl)cc2)CC1 (stereo not given)	0.52	21.7	0.183	·	-21.4	-3.8
O=C1Nc2cc(Cl)ccc2C1(N1CCNCC1)C(F)(F)F (stereo not given)	-1.45	9.1	-0.0771	0.0082	·	-1.6
COc1ccccc1NS(=O)(=O)c1cc(NC(=O)c2sccc2C)ccc1N1CCCC1	-0.88	16.4	-1.31	0.411	·	63.6*
COC(=O)c1cn(N(C)c2ncc(C(F)(F)F)cc2Cl)c(=O)c2ccccc12	0.53	71.9*	-0.526	·	16.7	1.3
Cc1cc(C)c2c(N)c(C(=O)c3cccc(Cl)c3)sc2n1	-0.11	1.0	·	0.0238	·	100.2*
Cc1ccc(OC(F)F)c(NC(=O)Nc2cccc(C(F)(F)F)c2)c1	1.35	48.7	0.939	·	-24.1	21.5
CCCn1c(SCC(=O)Nc2nc3c(s2)CCCC3)nc2c1c(=O)n(C)c(=O)n2C	0.63	-6.6	-0.608	-0.00822	·	-0.8
CC1(NC(=O)Nc2ccccc2)CCS(=O)(=O)C1 (stereo not given)	1.38	·	·	0.553	·	·
